# EBV gp42 block: EBV gp42 inhibition | Q1HVG2 | actives 0.42% (n = 220,000) | Fluorescence polarization binding assay, mP read-out | AID 1085 | inhibition, % (tested at 21.74 µM); in the data active = inhibition above about 50%
# E coli Lon inh: inhibits E. coli Lon protease. purified E. coli Lon protease, fluorescence polarization. inhibition, % at 7.94 µM. actives 0.42% (n = 360,000); in the data active = inhibition above about 13%, passing the limit was not always enough;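 note: 0% = enzyme with probe and DMSO and 100% = no enzyme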
# MCL1-BIM inh: inhibitors of human MCL1 binding to BIM-BH3 peptide; AID 2057; Q07820; inhibition, % at 10.9 µM; GST-MCL1 / FITC-Bim-BH3 fluorescence polarization; actives 0.68% (n = 320,000);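 active = inhibition above the mean inhibition of all tested compounds plus 3 SD, set per campaign, cut at about 40% in these data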;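 note: 0% = DMSO wells and 100% = unlabeled Bim-BH3 peptide control; higher means more loss of mP so more displacement of Bim peptide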
# Target sequence (Q07820 whole entry, looked up): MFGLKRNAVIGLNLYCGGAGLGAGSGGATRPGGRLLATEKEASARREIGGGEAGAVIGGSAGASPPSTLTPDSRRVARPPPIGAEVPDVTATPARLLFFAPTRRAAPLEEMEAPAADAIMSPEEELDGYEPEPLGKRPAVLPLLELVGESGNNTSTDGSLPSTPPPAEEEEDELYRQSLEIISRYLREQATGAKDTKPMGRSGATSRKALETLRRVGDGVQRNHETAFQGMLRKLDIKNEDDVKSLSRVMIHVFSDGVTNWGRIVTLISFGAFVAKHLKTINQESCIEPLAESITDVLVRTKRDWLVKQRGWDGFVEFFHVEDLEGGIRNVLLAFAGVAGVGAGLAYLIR
# Bcl-xL primary: Bcl-xL (human) inhibition. actives 0.7% (n = 320,000). GST-Bcl-xL / FITC-Bim BH3 peptide fluorescence polarization. inhibition, % at 10.9 µM;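 active = inhibition above the mean of all tested compounds plus 3 SD, cutoff set per campaign, cut at about 30% in these data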;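 note: 0% = DMSO wells and 100% = unlabeled Bim-BH3 peptide competitor; inhibitors lower millipolarization by displacing the labeled peptide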
# Target sequence (Q07817 whole entry, looked up): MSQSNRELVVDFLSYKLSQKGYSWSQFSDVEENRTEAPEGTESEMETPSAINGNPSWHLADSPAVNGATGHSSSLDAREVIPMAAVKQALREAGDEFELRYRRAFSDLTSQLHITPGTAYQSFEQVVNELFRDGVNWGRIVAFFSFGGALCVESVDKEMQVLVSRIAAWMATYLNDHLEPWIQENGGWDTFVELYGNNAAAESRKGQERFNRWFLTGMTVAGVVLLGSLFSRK
# MEX-5 binding: C. elegans MEX-5 TCR-2 RNA binding activity | MEX-5/FITC-TCR2 RNA binding, fluorescence polarization; stronger effect = lower value | activity score (negative = inhibition of binding), % at 10 µM | actives 0.38% (n = 300,000) | AID 1832;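 active = inhibition past about -25% in most replicates, and total fluorescence under double the plate's negative control median, limit read from the data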;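 note: 0% = DMSO and -100% = 5 µM competing unlabeled TCR2 RNA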
# GLD-1 RNA inh: GLD-1-TGE RNA interaction inhibition (C. elegans). purified GLD-1 + fluorescein TGE RNA, fluorescence polarization. Q17339. actives 0.44% (n = 320,000). inhibition, % at 5.96 µM;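 active = percent inhibition above a per-plate cutoff, the plate mean of test compounds plus 3 SD, cut at about 30% in these data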;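 note: 0% = DMSO wells with GLD-1 and probe and 100% = wells lacking GLD-1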
# GLD-1 TGE cf: confirmation of C. elegans GLD-1 TGE RNA binding inhibitors; GLD-1/FL-TGE RNA fluorescence polarization, biochemical; shares compounds with GLD-1 RNA inh; actives 10% (n = 550); inhibition, % at 5.96 µM;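 active = average inhibition across triplicates above the hit cutoff set in the primary screen, cut at about 32% in these data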;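 note: 0% = GLD-1 with RNA probe and DMSO and 100% = wells lacking GLD-1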
# E coli Lon conf: E. coli Lon inhibition confirmation. AID 602230. inhibition, % at 7.94 µM. purified E. coli Lon, fluorescence polarization. actives 31% (n = 1,400). shares compounds with E coli Lon inh; in the data active = inhibition above about 16%;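 note: 0% = enzyme with probe and DMSO and 100% = no enzyme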
# Starred values were filed as active, the others as inactive; · = no result shown. An excerpt weighted towards active compounds, which were near 1.5% of everything screened.
SMILES,EBV gp42 block,E coli Lon inh,MCL1-BIM inh,Bcl-xL primary,MEX-5 binding,GLD-1 RNA inh,GLD-1 TGE cf,others
CCOc1ccc(/C(O)=C2/C(=O)C(=O)N(c3ccccn3)C2c2ccc(C)cc2)c(C)c1 (centres undefined),·,26*,-7,-2,0,1,·,E coli Lon conf=-5
CCCC(=Nc1ccc(N)cc1)C1=C(O)C(C(=O)OC)C(C)(C)CC1=O (centres undefined),-16,6,49*,44*,-1,33*,6,
CCOc1cccc(CNCCSc2nnnn2C)c1,-5,1,2,1,0,10,·,
N#Cc1c(SCc2ccc(Cl)cc2)sc(C(=O)c2ccccc2)c1N,-22,1,-11,-2,·,3,·,
Cc1nn(-c2ccc([N+](=O)[O-])cc2)c2c1C(c1cccc(Br)c1)N1C(=N2)C(=O)Nc2ccccc21 (centres undefined),5,-15,0,3,-4,4,·,
CCN(c1ccccc1)S(=O)(=O)c1ccc(Cl)c(NC(=O)CN(C)Cc2cccc(F)c2)c1,·,9,·,·,·,·,·,
Clc1ccc(/C=N/c2c(-c3ccco3)nc3ccccn23)cc1,23,26*,47*,39*,-6,45*,44*,E coli Lon conf=-4
Cc1ccc2[nH]c(=O)c(CN(Cc3cccs3)Cc3nnnn3Cc3ccccc3)cc2c1,-20,0,0,2,2,2,·,
COc1ccc(/C=N/c2c(-c3ccco3)nc3ccccn23)cc1OC,18,32*,47*,39*,-5,57*,57*,E coli Lon conf=-3
N#Cc1cnc(SCC(=O)N2CCCC2)nc1N,·,14*,-6,-2,0,4,·,E coli Lon conf=-11
CCN(CC(=O)Nc1c(F)cccc1F)C(=O)c1cccc(-n2cnnn2)c1,·,-8,·,·,·,·,·,
CCSC1(SCC)N=C(N)C2(C#N)C(c3ccccc3)NC3=C(CCC3)C12C#N (centres undefined),-23,-5,26,27,0,50*,-2,
CN1CCN(C(=S)c2ccc([N+](=O)[O-])cc2)CC1,-24,-1,2,3,2,79*,0,
CC(C)CCN(C)C1CCN(C(=O)Nc2c(F)cccc2F)CC1,-6,-5,32,37*,3,35*,-4,
Cc1c(C)c(C)c(S(=O)(=O)n2[nH]c(=O)c(CCO)c2C)c(C)c1C,-18,5,0,4,-1,6,·,
O=C(NC(=S)Nc1ccccc1OC(F)F)c1ccc2c(c1)OCO2,·,-2,·,·,·,-2,·,
Cc1cccc(CC(=O)NCC(=O)NCc2cc(=O)n(C)c(=O)n2C)c1,·,2,-4,7,-1,4,·,
CC(C)(C(=O)N1CCC1(C)C(=O)NS(=O)(=O)c1ccc(C#N)cc1)c1ccccc1 (centres undefined),·,0,·,·,·,·,·,
CCC[n+]1cn(/C(C(=S)Nc2cccc(Cl)c2C)=C(/[O-])c2ccc(OC)c(OC)c2)c2ccccc21,-14,-5,7,8,2,-5,·,
CCNC(=O)c1c(C)nc2ccccn12,-6,16*,6,6,2,3,·,E coli Lon conf=-3
COCCN(C(=O)c1sc2ccccc2c1Cl)c1c(N)n(CC(C)C)c(=O)[nH]c1=O,·,6,1,1,·,3,·,
CC(C)c1cccc(OCCCCN(C)C)c1,-2,-4,-4,-2,1,6,·,
COc1ccc(-n2nc(C(=O)NCC(=O)NC3CCCC(C)C3C)c3ccccc3c2=O)cc1 (centres undefined),·,0,14,8,4,33*,-1,
CC(C)S(=O)(=O)c1csc(NC(=O)Nc2cccc([N+](=O)[O-])c2)c1Cl,-4,22*,-2,-5,1,1,·,E coli Lon conf=-6
Oc1ccc(/C=N/Nc2cc(N3CCCC3)nc(N3CCCC3)n2)cc1,43,5,24,17,1,39*,38*,
SMILES,EBV gp42 block,E coli Lon inh,MCL1-BIM inh,Bcl-xL primary,MEX-5 binding,GLD-1 RNA inh,GLD-1 TGE cf,others
Cc1ccc(NC(=O)CN2CCN(c3ccccn3)CC2)cc1S(=O)(=O)N(C)C,-5,4,-5,0,0,54*,-1,
COc1ccc(OCCNc2cc(N3CCCCC3)ccc2[N+](=O)[O-])cc1,-17,7,4,3,1,8,·,
CC1OC23CCCCC2C(C#N)(C(=N)O3)C1(C#N)C#N (centres undefined),-14,-11,21,26,1,15,·,
CN1CCN(C(c2ccc(C(F)(F)F)cc2)c2cc(Cl)c3cccnc3c2O)CC1 (centres undefined),·,·,34,12,-2,-1,·,
COc1ccc(NC(=O)C2(C)Cc3c(-c4cccc(NC(C)=O)c4)ccnc3O2)cn1 (centres undefined),·,28*,·,·,·,·,·,E coli Lon conf=2
COc1ccc(CCN2CC(C(=O)NCCc3ncccc3C)CCC2=O)cc1 (centres undefined),·,-4,·,·,·,·,·,
COc1ccc(Nc2ncc3c(n2)CC(c2ccc(OC)cc2)CC3=O)cc1 (centres undefined),-6,6,-1,4,3,45*,1,
CCCn1c(N)c(N(CCOC)C(=O)CSc2cc(C)c3cccc(C)c3n2)c(=O)[nH]c1=O,·,-13,6,5,·,6,·,
Cc1cccc(C)c1-n1nnnc1C1(C)CCC(=O)N1C1CC1 (centres undefined),·,-2,·,·,·,·,·,
O=C(COC(=O)c1ccc(NS(=O)(=O)c2cccs2)cc1)Nc1nc2c(F)c(F)c(F)cc2s1,-26,21*,·,·,·,·,·,E coli Lon conf=-25
Cc1cnc(NC(=O)Cc2ccc(S(=O)(=O)N3CCOCC3)s2)s1,·,20,·,·,·,48*,-5,
CN(C)Cc1cc(O)c(CN(C)C)cc1O,-14,32*,48*,64*,-35*,63*,8,E coli Lon conf=-65
O=C(N=Nc1c(O)[nH]c2ccc(Br)cc12)c1ccccc1-n1cccc1,-2,24*,3,2,0,6,·,E coli Lon conf=4
CS(=O)(=O)Nc1cccc(C2=NN(S(C)(=O)=O)C(c3ccc4c(c3)OCO4)C2)c1 (centres undefined),-14,-8,-3,-4,0,-4,·,
CCOC(=O)CC1=C(C(=O)OCC)C(c2ccc(OC)cc2OC)C(C#N)=C(N)O1 (centres undefined),1,3,43*,39*,-9,35*,10,
O=C(CN1C(=O)NC2(CCCCC2)C1=O)Oc1ccc2c(C(F)(F)F)cc(=O)oc2c1,·,54*,39,33*,1,59*,49*,E coli Lon conf=33*

# From PubChem BioAssay
